Inconclusive results are not listed. The source made the active and inactive calls. Calls come from the whole dose curve; tested in HEK293 reporter line.
% is set by controls: 0 for no effect and ±100 for the full control effect; potency is the fitted concentration of half-maximal effect.

The assay is described as follows: qHTS for Inhibitors of the Functional Ribonucleoprotein Complex (vRNP) of Lymphocytic Choriomeningitis Arenaviruses (LCMV): Viability assay - alamar blue signal for LCMV Primary Screen (AID 1347085). Note: nearly all actives have a fitted effect of over 80% in size. To be noted: alamar blue viability counter-screen, LCMV vRNP screen cells; series mostly up to 57.5 µM; activity change, negative = lower viability: at the top concentration. (In qHTS, concentration-response curves come from the screen itself.)
For the molecule `C/C=C(\C)C(=O)O[C@H](c1cc2ccc(=O)oc2cc1OC)[C@@H](O)C(C)(C)O`, the “activity change, negative = lower viability” value was -1.34% (inactive).
On to `S=C(NCc1ccccc1)NCc1ccccc1`, for which the “activity change, negative = lower viability” value was 15.3% (inactive).
For `CC12CCC(=O)C=C1C(O)CC1C2CCC2(C)C1CCC2(O)C(=O)CO` (stereo not given), the “activity change, negative = lower viability” value is 3.12% (inactive).
On the same count and under the same terms, the result for `CC1(C)C(CO)=CC(=O)C2=C1SCC(=O)N2` reads 7.07% (inactive).
The same measure, in the same setting: then `COc1ccc(C(=O)OCCc2ccc(O)cc2)cc1`, with 7.38% (inactive).
For `CCCC(C)C(O)CC` (stereo not given), the “activity change, negative = lower viability” value is 19.2% [at 115 µM] (inactive).
Regarding `C/C=C1\CN2[C@H]3C[C@@]45c6ccccc6N(C)[C@H]4[C@@H]2CC1C3[C@H]5O` (stereo not given in full), the “activity change, negative = lower viability” value was -6.79% (inactive).
As to `CC1(C)CCC[C@@]2(C)[C@@H]1CC[C@@]1(C)OC(=O)C[C@H]21`, the “activity change, negative = lower viability” value was 3.85% (inactive).
Consider `COc1ccc(-c2coc3cc(OC)cc(O)c3c2=O)cc1`, for which the “activity change, negative = lower viability” value is 0.671% (inactive).
Same read-out and setting: then `CN(CC=CC#CC(C)(C)C)Cc1cccc2ccccc12`, with 0.732% (inactive).
Turning to `CC(C)=CCC/C(C)=C/COc1c2occc2cc2ccc(=O)oc12`, the “activity change, negative = lower viability” value was 27.8% (inactive).
Same read-out and setting: then `C=CC(C)(CCC=C(C)C)OC(=O)c1ccccc1` (stereo not given), with 18.4% [at 115 µM] (inactive).
Regarding `O=c1c2ccccc2nc2n1CCC2`, the “activity change, negative = lower viability” value is -31.2% (inactive).
`CC(C)(C)[C@]1(O)CCN2C[C@H]3c4ccccc4CCc4cccc(c43)[C@@H]2C1`: the “activity change, negative = lower viability” value was 7.9% (inactive).
`C=C1[C@@H]2C[C@]3(C(CC2=O)[C@]24C5C[C@H]3[C@H]2N(CC)C[C@]5(C)CC[C@@H]4O)[C@@H]1O` (stereo not given in full): the “activity change, negative = lower viability” value is 16.3% (inactive).
Turning to `CC1(C)C[C@H](O)[C@@]23C[C@@H](OC2=O)[C@]2(C)C(=CCC4[C@@]5(C)CC[C@H](O)C(C)(C)C5CC[C@]42C)[C@@H]3C1` (stereo not given in full), the “activity change, negative = lower viability” value was 22.8% (inactive).
Take `Cc1c(O)cccc1C(=O)N[C@@H](CSc1ccccc1)[C@H](O)CN1C[C@H]2CCCC[C@@H]2C[C@@H]1C(=O)NC(C)(C)C`: the “activity change, negative = lower viability” value was 0.76% (inactive).
As to `COC(=O)C=CC(=O)OC`, the Potency is 3.06 µM (active).
As to `CCCCCCCCCCC(C)=O`, the “activity change, negative = lower viability” value is 17% (inactive).
Turning to `O=c1c(O)c(-c2cc(O)c(O)c(O)c2)oc2cc(O)ccc12`, the “activity change, negative = lower viability” value was 5.5% (inactive).
Regarding `CCCCc1nc2ccccc2[nH]1`, the “activity change, negative = lower viability” value was -15.1% (inactive).
Turning to `COc1cc(-c2cc(=O)c3c(O)cc(O)cc3o2)ccc1O`, the “activity change, negative = lower viability” value was -18.7% (inactive).
As for `CC(C)CNC(=O)/C=C/C=C/c1ccc2c(c1)OCO2`, the “activity change, negative = lower viability” value is 0.346% (inactive).
Still for that read-out and setting: then `CC(=O)O[C@H](COc1c2ccoc2cc2oc(=O)ccc12)C(C)(C)O`, with -10.2% (inactive); and `CCOC(=O)c1ccccc1`, with 10.4% [at 115 µM] (inactive); and `SC1CCCC1`, with 19.3% [at 115 µM] (inactive).
Turning to `C=Cc1cc(OC)c2c(c1)c(=O)oc1c2cc(OC)c2c(O)ccc(C3OC(C)C(O)C(C)(O)C3O)c21` (stereo not given), the “activity change, negative = lower viability” value was 7.8% (inactive).
Same read-out and setting: then `CC1(C)C=C2[C@H]3CC[C@@H]4[C@@]5(C)CCC(=O)C(C)(C)[C@@H]5CC[C@@]4(C)[C@]3(C)CC[C@@]2(C(=O)O)CC1`, with 7.92% (inactive); and `CC(=O)c1ccc(-c2cccs2)s1`, with 5.73% (inactive).
On to `Cc1c(O)c(C)c2c(c1O)C(=O)C[C@@H](c1ccccc1)O2`, for which the “activity change, negative = lower viability” value is 3.41% (inactive).
Consider `Nc1nc2c(ncn2[C@@H]2O[C@H](COP(=O)(O)OP(=O)(O)O)[C@@H](O)[C@H]2O)c(=O)[nH]1`, for which the “activity change, negative = lower viability” value was 16.7% (inactive).
As to `C=C1C(=O)O[C@H]2C[C@]3(C)C([C@@H](OC(=O)/C(C)=C/C)[C@H]12)[C@](C)(O)CC[C@H]3O` (stereo not given in full), the “activity change, negative = lower viability” value was -9.11% (inactive).
For the molecule `COc1cc(OC)c2c(-c3ccccc3)cc(=O)oc2c1`, the “activity change, negative = lower viability” value is -17.9% (inactive).
Still for that read-out and setting: then `O=C1CCC[C@H]2[C@@H]3CCCN4CCC[C@H](CN12)[C@H]34`, with 13.7% (inactive); and `O=c1c2c(O)cc(O)cc2oc2c(O)ccc(O[C@H]3O[C@@H](CO)[C@H](O)[C@@H](O)[C@@H]3O)c12`, with 3.65% (inactive).
For the molecule `CC1OC(OC2C(CO)OC(OCC3OC(OC(=O)[C@@]45CCC(C)(C)C[C@@H]4C4=CC[C@@H]6[C@@]7(C)CCC(OC8OCC(O)C(O)C8OC8OC(C)C(O)C(O)C8O)[C@@](C)(CO)C7CC[C@@]6(C)[C@]4(C)CC5)C(O)C(O)C3O)C(O)C2O)C(O)C(O)C1O` (stereo not given in full), the “activity change, negative = lower viability” value is -9.26% (inactive).
For the molecule `COc1cc(CCc2cc(NC(=O)c3ccc(N4C[C@@H](C)N[C@@H](C)C4)cc3)n[nH]2)cc(OC)c1`, the Potency is 43.2 µM (active).
With `CC(C)(O)CC[C@H](OC(=O)c1ccccc1)[C@](C)(O)[C@H]1CC[C@@]2(O)C3=CC(=O)[C@@H]4C[C@@H](O)[C@H](O)C[C@]4(C)C3CC[C@]12C` (stereo not given in full), the “activity change, negative = lower viability” value is -3.85% (inactive).
Same read-out and setting: then `CCC(=O)OCCC(C)CCC=C(C)C` (stereo not given), with 22.7% [at 115 µM] (inactive); and `Nc1ccn([C@@H]2O[C@H](CO)[C@@H](OP(=O)(O)O)[C@H]2O)c(=O)n1`, with 0.629% (inactive).

For the origin of these results see PubChem BioAssay (NCATS).
